Reference: PubChem BioAssay AID588493 (Sanford-Burnham Center for Chemical Genomics, 2011)
About 2,100 (0.58%) of roughly 360,000 compounds were called active. Many of the other results were omitted from the sample, so actives are more common in it than they were. Values without a mark were called inactive.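 The calls were made as follows: active = inhibition at 20 µM, scaled to each plate's controls, above about 33% (limit read from the data); inactive = the rest.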

The compounds below were run against 26S proteasome non-ATPase regulatory subunit 14 (Homo sapiens) (UniProt O00487) (assay: Rpn11 (PSMD14) deubiquitinase inhibitors, primary screen, biochemical, fluorescence polarization, uHTS (AID 588493)). Details: human 26S proteasome, Ub4-pepOG fluorescence polarization; at 20 µM; active compounds read high; 20S core pre-blocked with epoxomicin.
26S proteasome non-ATPase regulatory subunit 14 (Homo sapiens), sequence (O00487 whole entry, looked up): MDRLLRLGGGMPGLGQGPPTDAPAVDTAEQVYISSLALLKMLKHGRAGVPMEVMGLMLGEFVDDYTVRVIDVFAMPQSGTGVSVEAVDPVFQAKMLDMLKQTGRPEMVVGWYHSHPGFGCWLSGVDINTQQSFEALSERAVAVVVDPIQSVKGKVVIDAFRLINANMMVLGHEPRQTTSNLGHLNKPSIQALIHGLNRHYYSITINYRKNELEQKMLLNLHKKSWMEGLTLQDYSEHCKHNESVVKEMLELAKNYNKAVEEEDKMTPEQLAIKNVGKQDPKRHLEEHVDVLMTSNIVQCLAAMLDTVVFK

Compound | inhibition
COc1ccc(C(CC(=O)Nc2ccc(C)cc2)NC(=O)C(F)(F)F)cc1 (stereo not given) | -7.5%
CCOc1ccc2oc(C(=O)N(CC)CC(=O)Nc3ccc(NC(C)=O)cc3)c(C)c2c1 | 8.2%
CC(C)(C)C(=O)Nc1c(Br)c(C2CC2)nn1-c1ccccc1 | 9.6%
Cc1cc(N)n2nc(-c3ccc(C(C)(C)C)cc3)cc2n1 | 8.7%
Cc1ccc(NC(=O)Cn2c(C)csc2=O)cc1 | -0.6%
Cc1cccc(OCC(=O)NCCNC(=O)c2cccnc2)c1 | 2.9%
C=CC1=C(C(=O)O)N2C(=O)[C@@H](NC(=O)/C(=N/OCC(=O)O)c3csc(N)n3)[C@H]2SC1 | 45.1% (active)
O=C(NCc1ccco1)C1CCCN(S(=O)(=O)c2ccccc2)C1 (stereo not given) | -4.7%
Cc1cc(/C=N/Nc2ccc([N+](=O)[O-])cn2)c(C)n1-c1cccc(C(=O)O)c1 | 49% (active)
COc1cccc(C2CC(c3ccccc3)=NN2S(=O)(=O)c2ccccc2)c1OC (stereo not given) | 1.8%
O=C(OCCOCn1cc(Br)c(=O)[nH]c1=O)c1ccccc1 | 0.6%
CSc1ncnc2c1ncn2CCCNCC(C)c1ccccc1 (stereo not given) | -1.5%
COc1ccc(OC(C)C(=O)Nc2cccnc2)cc1 (stereo not given) | -6%
COC1=C/C(=C/c2c(N)n3nc(CC(=O)N4CCOCC4)sc3nc2=O)C=CC1=O | 46.9% (active)
CC(C)(C)c1ccc(C(=O)NCc2ccco2)cc1 | 0.7%
Cc1ccc(N=Cc2c(O)n(-c3nccs3)c(=O)c3ccccc23)c(C)c1 | -26.4%
CC(=O)c1ccc(NC(=S)N(Cc2ccccc2)C(C)C2CC2)cc1 (stereo not given) | 8.8%
CCCCC(C(=O)NC(C)(C)C)N(Cc1ccccc1)C(=O)c1snc(C(N)=O)c1N (stereo not given) | -1.4%
CCN1CCCC1CNC(=O)c1cc2cc(OC)c(OC)cc2[nH]1 (stereo not given) | -10.4%
CNC(=O)NCCN1CCCC1=O | -0.3%

Compound | inhibition
CCOc1cc(/C=N/NC(=O)CN2CCCCC2)ccc1O | -1.4%
CCCCCCSc1ccc([C@@H]2[C@H]3C(=O)N(CC)C(=O)[C@H]3[C@]3(C(=O)OC)CCCCN23)cc1 | 40.3% (active)
COC(=O)[C@H](C(C)C)n1c(C)c(C(C)=O)c(C(C)=O)c1C | 3.5%
CCOc1ccc(NC(=O)c2cccc3c2C(=O)N(CC2CCCO2)C3)cc1 (stereo not given) | -0.9%
O=C(/C=C/c1cccs1)c1cc(Cl)ccc1OC(=O)N1CCOCC1 | 1.7%
COc1cccc(-c2nn(-c3ccccc3)cc2/C=C(\C#N)C(=O)NCCCn2ccnc2)c1 | 56% (active)
O=C(CSc1nnc(-c2cccnc2)n1CCc1ccccc1)NCc1ccccc1 | -6.8%
C/C(=N/NS(=O)(=O)c1ccccc1)c1ccc(NC(=O)C(F)(F)F)cc1 | -2%
COC(=O)Cc1csc(/N=C/c2c(O)n(-c3cccc(C(F)(F)F)c3)c(=O)c3ccccc23)n1 | 33.4%
O=C(CSc1ccc2nnc(-c3ccccc3)n2n1)N1CCCc2ccccc21 | 39.2%
Cc1cc(OCC(=O)N(C)c2c(N)n(Cc3ccccc3)c(=O)[nH]c2=O)c(C(C)C)cc1Cl | -1.8%
CCOc1ccc(-n2c(SCC(=O)Nc3cc(C(=O)O)ccc3Cl)nc3ccccc3c2=O)cc1 | 2.7%
CCCCCCCCCCOC(=O)Cn1c(COc2cccc(OC)c2)[n+](C)c2ccccc21 | 33% (active)
COc1cccc(/C=C(/CC(=O)Nc2ccc(N3CCOCC3)cc2)c2nc3ccccc3s2)c1 | 41.7% (active)
CCOc1ccc2nc(C(=O)N3CCCC(C)C3)sc2c1 (stereo not given) | -2.7%
CC1C(=O)N(Cc2cn(Cc3ccco3)nn2)CCS(=O)(=O)N1Cc1ccc(-c2cccc(CO)c2)cc1 (stereo not given) | 4.5%
COc1ccccc1-c1n[nH]c2c1[C@H](C)CC[C@H]2C(C)C | 0.4%
CCS(=O)(=O)C1=NSC2=NC(=O)/C(=C\c3ccc(OS(=O)(=O)c4ccccc4)cc3)C(=N)N21 | 22.6%
CN(C)C(=O)c1cccc(-c2cnc3sc(NCc4ccc5c(c4)OCO5)nn23)c1 | -1.9%
CC1CCC2(CC1)NC(=O)N(CC(=O)NCc1ccco1)C2=O (stereo not given) | 7.9%

Compound | inhibition
COc1ccc(CC(N)c2csc(NC(=O)Nc3ccc(C(C)C)cc3)n2)cc1 (stereo not given) | 2.4%
Cc1ccc(C2CCN(C(=S)Nc3cccc(Cl)c3)C2)cc1 (stereo not given) | -2.1%
CC(C)NC(=O)NC(=O)COC(=O)c1ccc(NC(=O)CC#N)cc1 | -1.1%
CCN(c1ccccc1)S(=O)(=O)c1cc2c(cc1C)n(C)c(=O)c(=O)n2C | -1.8%
Cn1cnnc1SCC(=O)Nc1ccc(N2CCOCC2)cc1 | 7.5%
COc1ccc(-n2c(SCC(=O)Nc3sc4c(c3C#N)CCCC4)nnc2-c2ccc(O)cc2)cc1 | 59.6% (active)
CC(C)Oc1ccc(S(=O)(=O)N2CCOCC2)cc1NC(=O)C1CCCC1 | 2.4%
CC(C)S(=O)(=O)c1csc(NC(=O)Nc2ccc(Cl)cc2)c1Cl | 1.6%
Cc1cccc(C(=O)N2CCC(c3nc4ccccc4s3)CC2)c1 | -7.6%
CCCCOC(=O)c1ccc(NC(c2ccc(C)cc2)P(=O)(OC)OC)cc1 (stereo not given) | -3.9%
Cc1ccc(NC(=O)CN(C)Cc2ccc(F)cc2)c([N+](=O)[O-])c1 | -8.1%
Cc1ccc(CSCC2Nc3ccc(C(=O)N4CCN(c5ccc(F)cc5)CC4)cc3NC2=O)cc1 (stereo not given) | 109% (active)
CCc1ccc(NC(=O)CS(=O)CC(=O)N2CCN(c3ccccc3F)CC2)cc1 (stereo not given) | 0.4%
CCOc1ccc(C(=O)Nc2ccc(S(=O)(=O)NCC3CCCO3)cc2)cc1OCC (stereo not given) | -3.2%
O=C(OCc1cc2ccccc2[nH]c1=O)c1cccnc1 | 93.5% (active)
Cc1nc2ccccc2nc(=O)c1NNc1ccc([N+](=O)[O-])cc1 | 43.9% (active)
CCCCCOc1ccc(/C=C/C(=O)NCCc2nc3ccccc3[nH]2)cc1OC | -4.2%
CC(C)(C)NC(=O)CSC(=Nc1ccccc1F)NC#N | 45.6% (active)
COCCCn1c(CCC(=O)O)ccc1-c1ccc(F)cc1 | 6.6%
CCC(C)C(CO)NC(=O)/C=C/[C@H]1O[C@@H](n2cnc3c(NC(=O)c4ccccc4)ncnc32)[C@H](O)[C@@H]1O (stereo not given in full) | -5.5%
